This is part of a sample that, as a whole, favours compounds with a hit. Of some 83,000 tested, about 20% had one in any assay.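 In brief: 96-well plates, 48 h treatment, single concentration, percent growth endpoint.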 A number with no mark means an inactive call. Active and inactive are the calls of the source. How the source made its calls: active means growth percent below 10; inactive means the rest.
Experiments:
Assay in all cases: NCI-60 one-dose screen, 48 h (100 = growth as untreated, 0 = no growth, -100 = all killed)
Conditions in all cases: 10 µM unless noted
DU-145 prostate = test system: DU-145 prostate
K-562 leukemia = test system: K-562 leukemia
MALME-3M melanoma = test system: MALME-3M melanoma
MDA-MB-231 breast = test system: MDA-MB-231 breast
RXF 393 renal = test system: RXF 393 renal
SF-268 CNS = test system: SF-268 CNS
SF-539 CNS = test system: SF-539 CNS
UACC-257 melanoma = test system: UACC-257 melanoma
M14 melanoma = test system: M14 melanoma
HT29 colon = test system: HT29 colon
SNB-75 CNS = test system: SNB-75 CNS
SNB-19 CNS = test system: SNB-19 CNS
U251 CNS = test system: U251 CNS
PC-3 prostate = test system: PC-3 prostate
SK-MEL-5 melanoma = test system: SK-MEL-5 melanoma
UACC-62 melanoma = test system: UACC-62 melanoma
LOX IMVI melanoma = test system: LOX IMVI melanoma
SK-MEL-28 melanoma = test system: SK-MEL-28 melanoma
HCT-15 colon = test system: HCT-15 colon
SF-295 CNS = test system: SF-295 CNS

Structure (SMILES)	growth (DU-145 prostate)	growth (K-562 leukemia)	growth (MALME-3M melanoma)	growth (MDA-MB-231 breast)	growth (RXF 393 renal)	growth (SF-268 CNS)	growth (SF-539 CNS)	growth (UACC-257 melanoma)	growth (M14 melanoma)	growth (HT29 colon)	growth (SNB-75 CNS)	growth (SNB-19 CNS)	growth (U251 CNS)	growth (PC-3 prostate)	growth (SK-MEL-5 melanoma)	growth (UACC-62 melanoma)	growth (LOX IMVI melanoma)	growth (SK-MEL-28 melanoma)	growth (HCT-15 colon)	growth (SF-295 CNS)
COC(=O)CC(=O)C(=O)OC	108%	101%	107%	115%	104%	97.4%	102%	102%	100%	106%	92.2%	107%	102%	99.8%	101%	108%	55.1%	111%	–	–
CNc1ccc(Nc2ccc(S(=O)(=O)O)cc2)c2c1C(=O)c1ccccc1C2=O	112%	101%	110%	111%	104%	114%	101%	107%	112%	105%	101%	104%	96.6%	101%	99.9%	94.6%	88.2%	112%	98.6%	–
CC(O)CCC(C)[N+](=O)[O-] (centres undefined)	111%	99.9%	106%	110%	119%	104%	99%	102%	106%	113%	83.3%	99.9%	99.2%	102%	102%	95.4%	100%	98.3%	102%	–
CC(=O)CC(=O)OC/C=C(/C)CCC=C(C)C	111%	108%	121%	109%	98%	106%	97%	106%	101%	108%	105%	107%	104%	111%	99.6%	97.9%	97.7%	113%	102%	–
O=C(CN1CCN(c2cccc(Cl)c2)CC1)N1CCN(c2nnc(-c3ccc(Cl)cc3)c(-c3ccc(Cl)cc3)n2)CC1	94.8%	38.8%	105%	86.8%	–	89.8%	74.4%	–	106%	59.3%	97.6%	77.6%	71.7%	25.4%	61.6%	71.4%	71.5%	93.8%	52.9%	84.3%
CCOc1ccccc1/C=N\N=C(N/N=C/c1ccccc1OCC)N/N=C/c1ccccc1OCC	16.1%	21.4%	24.1%	9.5% (active)	19.2%	–	–	7.38% (active)	32.3%	-1.15% (active)	22.3%	21.7%	13.4%	3.92% (active)	-52.6% (active)	16.1%	8.71% (active)	30.7%	13.5%	9.61% (active)
CCCCCCCCCCCCCCCCCCOP(=O)(O)O	116%	110%	112%	96.6%	114%	109%	104%	113%	99.4%	106%	97%	101%	101%	92.5%	99.2%	91.5%	99.3%	111%	107%	–
CC(=O)Nc1ccc(S(=O)(=O)Cl)cc1	107%	98.1%	111%	118%	96.2%	109%	100%	131%	118%	106%	94%	110%	95.6%	99.8%	98.3%	97.9%	94.8%	117%	110%	–
N#CCc1ncc(-c2ccc(C(F)(F)F)cc2)c(NC2CCCCCC2)n1	28.5% [100 µM]	4.45% [100 µM] (active)	25.7% [100 µM]	37.4% [100 µM]	36.4% [100 µM]	30.5% [100 µM]	67.2% [100 µM]	23.3% [100 µM]	–	14% [100 µM]	52.5% [100 µM]	45.2% [100 µM]	–	-3.13% [100 µM] (active)	22.9% [100 µM]	42.1% [100 µM]	25% [100 µM]	65.8% [100 µM]	22.1% [100 µM]	–
CCn1cnc(C[C@H](NC(=O)[C@@H](NC(=O)Nc2cc(C(F)(F)F)cc(C(F)(F)F)c2)C(C)C)C(=O)OC)c1	-81.2% [100 µM] (active)	-57.3% [100 µM] (active)	-90.5% [100 µM] (active)	-94.2% [100 µM] (active)	-86.2% [100 µM] (active)	-68.4% [100 µM] (active)	-96.3% [100 µM] (active)	-95.1% [100 µM] (active)	-93.8% [100 µM] (active)	-81% [100 µM] (active)	-100% [100 µM] (active)	-90.8% [100 µM] (active)	-94.3% [100 µM] (active)	-91.8% [100 µM] (active)	-98% [100 µM] (active)	-94.6% [100 µM] (active)	-86% [100 µM] (active)	-96% [100 µM] (active)	-78.6% [100 µM] (active)	–
CC(CCN1CCN(CCC(C)CC(C)(C)C)C1CC(C)CC(C)(C)C)CC(C)(C)C (centres undefined)	103%	58.2%	99.2%	105%	–	91.5%	91.5%	107%	100%	39.4%	80.7%	102%	91.6%	56.7%	108%	103%	81.8%	105%	87.5%	114%
NC(N)=N/N=C/c1cccc(Br)c1	118%	93.6%	100%	105%	95.8%	–	101%	106%	92.8%	103%	92.3%	101%	110%	90.1%	84.7%	107%	89.6%	112%	105%	99.3%
O=C(O)COc1ccc([N+](=O)[O-])cc1Cl	118%	99.5%	107%	115%	108%	109%	98%	91.6%	107%	113%	94.3%	107%	96.5%	97.6%	106%	111%	100%	104%	94.1%	–
O=C(Oc1ccccc1)c1ccccc1Cl	114%	107%	101%	111%	110%	–	94.2%	102%	102%	118%	89.6%	104%	98.5%	95%	104%	107%	107%	107%	98%	110%
O=[N+]([O-])c1ccc(-c2ncc(-c3ccc(O)cc3O)[nH]2)cc1	143%	95.6%	218%	104%	–	101%	118%	-43.6% (active)	135%	123%	103%	93.3%	103%	98%	109%	95.3%	103%	108%	100%	–
O=C1CSC(c2ccccc2Cl)N1c1nnc(-c2ccncc2)o1 (centres undefined)	106%	104%	120%	97.7%	101%	99.5%	–	98.2%	–	98.4%	95.4%	–	96.6%	98.5%	–	92.3%	102%	101%	98.5%	–

Source: PubChem BioAssay (NCI)
